# Several values for one entry are separate records, joined by “and”; a condition that tells them apart may be missing. Equal values may be shown once. Records with an inconclusive call do not appear. Activity calls are given as the source filed them. Rule for the calls: active = hit-call score of the fitted dose curve at least 0.9, where 1 is the maximum; inconclusive = response in the unintended direction; inactive = score below 0.9.
# What was measured:
# [1] = molecular target: Estrogen receptor (Homo sapiens) (UniProt P03372); assay: OT_ER_ERaERa_1440: Odyssey Thera (OT) 24-hour HEK293T Protein-Complementation Assay for Estrogen Receptor-alpha/-alpha Homodimer (AID 2283349);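 note: hits raise fluorescence above DMSO for agonists and antagonists alike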
# Sequence of Estrogen receptor (Homo sapiens) (P03372 whole entry, looked up, the tested form may be a part): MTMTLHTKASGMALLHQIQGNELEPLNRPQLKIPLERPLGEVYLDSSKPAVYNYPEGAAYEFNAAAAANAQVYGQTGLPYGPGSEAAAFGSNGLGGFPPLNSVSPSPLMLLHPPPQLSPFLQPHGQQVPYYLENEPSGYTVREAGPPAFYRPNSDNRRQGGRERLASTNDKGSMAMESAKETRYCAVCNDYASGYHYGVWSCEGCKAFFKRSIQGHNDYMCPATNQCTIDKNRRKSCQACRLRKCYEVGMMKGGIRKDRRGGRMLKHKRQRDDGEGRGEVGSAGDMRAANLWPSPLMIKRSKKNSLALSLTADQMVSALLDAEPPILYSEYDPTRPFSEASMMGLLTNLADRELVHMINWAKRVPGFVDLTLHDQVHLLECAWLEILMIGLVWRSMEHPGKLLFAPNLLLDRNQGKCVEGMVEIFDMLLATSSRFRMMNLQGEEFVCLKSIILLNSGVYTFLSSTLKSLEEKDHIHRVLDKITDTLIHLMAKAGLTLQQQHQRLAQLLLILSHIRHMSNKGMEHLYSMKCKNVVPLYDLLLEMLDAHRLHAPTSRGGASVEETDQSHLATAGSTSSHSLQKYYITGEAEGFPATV
# Method in brief: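 HEK293T cells stably expressing the human ER alpha ligand-binding domain (aa 310-547) as a homodimer PCA were dosed for 24 hours. Fluorescence intensity was read by laser scanning cytometry, and gain of signal was fitted relative to DMSO vehicle.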
# [2] = molecular target: Estrogen receptor (Homo sapiens) (UniProt P03372); assay: OT_ER_ERaERa_0480: Odyssey Thera (OT) 8-hour HEK293T Protein-Complementation Assay for Estrogen Receptor-alpha/-alpha Homodimer (AID 2283351);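 note: rise in fluorescence from reassembled reporter fragments on ERα LBD homodimer in nucleus or whole cell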
# Method in brief: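 Binding reporter in which dimerisation of ERα LBD (aa 310-547) fusions reconstitutes a fluorescent reporter in HEK293T cells. Compounds incubated 8 h; mean fluorescence intensity increase versus DMSO scored.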
# [3] = molecular target: bovine Estrogen Receptor (ER), ESR1 (gene 407238) (UniProt P49884); assay: NVS_NR_bER: NovaScreen (NVS) Nuclear Receptor Binding Assay for bovine Estrogen Receptor (ER) (AID 2283345);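 note: actives lower the bound radioligand count which means they displace the ER ligand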
# Sequence of bovine Estrogen Receptor (ER), ESR1 (gene 407238) (P49884 whole entry, looked up): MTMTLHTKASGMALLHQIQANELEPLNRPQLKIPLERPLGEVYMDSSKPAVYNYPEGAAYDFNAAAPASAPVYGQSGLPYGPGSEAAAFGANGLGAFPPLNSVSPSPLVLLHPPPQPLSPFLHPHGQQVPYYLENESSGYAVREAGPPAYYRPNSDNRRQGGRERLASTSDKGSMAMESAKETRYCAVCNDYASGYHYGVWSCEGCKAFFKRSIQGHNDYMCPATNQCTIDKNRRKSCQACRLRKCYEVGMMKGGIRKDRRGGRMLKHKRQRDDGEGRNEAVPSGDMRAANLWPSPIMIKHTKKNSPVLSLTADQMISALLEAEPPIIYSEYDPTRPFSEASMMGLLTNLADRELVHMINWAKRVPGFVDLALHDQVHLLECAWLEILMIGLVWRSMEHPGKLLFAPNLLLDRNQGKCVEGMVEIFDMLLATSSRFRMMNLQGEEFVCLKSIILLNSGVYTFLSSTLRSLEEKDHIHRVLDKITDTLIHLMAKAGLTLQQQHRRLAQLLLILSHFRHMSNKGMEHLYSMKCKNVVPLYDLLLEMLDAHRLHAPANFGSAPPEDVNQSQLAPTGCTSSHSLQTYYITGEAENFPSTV
# Method in brief: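 Displacement of a radioligand from estrogen receptor in bovine uterine membrane preparations; scintillation signal taken at 18 hours, DMSO as baseline. Single-concentration duplicates (25 uM) preceded concentration-response follow-up of actives.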
# [4] = molecular target: Estrogen receptor (Homo sapiens) + Estrogen receptor beta (Homo sapiens) (UniProt P03372+Q92731); assay: OT_ER_ERaERb_0480: Odyssey Thera (OT) 8-hour HEK293T Protein-Complementation Assay for Estrogen Receptor-alpha/-beta Heterodimer (AID 2283352)
# Sequence of Estrogen receptor (Homo sapiens) + Estrogen receptor beta (Homo sapiens) (P03372 whole entry, looked up, the tested form may be a part): as the sequence (P03372 whole entry, looked up, the tested form may be a part) above
# Sequence of Estrogen receptor (Homo sapiens) + Estrogen receptor beta (Homo sapiens) (Q92731 whole entry, looked up, the tested form may be a part): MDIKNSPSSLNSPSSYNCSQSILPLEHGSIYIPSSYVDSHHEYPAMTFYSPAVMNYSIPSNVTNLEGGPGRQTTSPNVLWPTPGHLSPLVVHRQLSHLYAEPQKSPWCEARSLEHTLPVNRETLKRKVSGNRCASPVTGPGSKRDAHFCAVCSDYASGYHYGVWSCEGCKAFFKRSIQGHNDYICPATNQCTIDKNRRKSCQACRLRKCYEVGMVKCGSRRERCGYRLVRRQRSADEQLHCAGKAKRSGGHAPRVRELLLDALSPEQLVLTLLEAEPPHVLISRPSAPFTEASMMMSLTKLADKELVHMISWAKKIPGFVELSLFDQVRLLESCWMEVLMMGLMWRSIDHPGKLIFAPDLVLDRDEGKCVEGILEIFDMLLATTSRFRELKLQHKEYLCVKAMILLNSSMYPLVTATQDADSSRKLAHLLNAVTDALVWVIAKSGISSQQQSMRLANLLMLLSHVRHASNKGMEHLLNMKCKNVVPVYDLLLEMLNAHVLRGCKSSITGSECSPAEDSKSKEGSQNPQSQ
# Method in brief: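 HEK293T cells expressing ER-alpha/ER-beta LBD fusions to complementary reporter fragments were dosed with compound for 8 hours. Heterodimer formation was read as increased nuclear (agonist) or nuclear plus cytoplasmic (antagonist) mean fluorescence intensity versus DMSO vehicle.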
# [5] = molecular target: Androgen Receptor/SRC-1 Co-activator, AR (gene 367) (UniProt P10275); assay: OT_AR_ARSRC1_0480: Odyssey Thera (OT) 8-hour HEK293T Protein-Complementation Assay for Androgen Receptor/SRC-1 Co-activator (AID 2283354);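 note: hits raise the complementation signal above DMSO so AC50 marks enhancers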
# Sequence of Androgen Receptor/SRC-1 Co-activator, AR (gene 367) (P10275 whole entry, looked up, the tested form may be a part): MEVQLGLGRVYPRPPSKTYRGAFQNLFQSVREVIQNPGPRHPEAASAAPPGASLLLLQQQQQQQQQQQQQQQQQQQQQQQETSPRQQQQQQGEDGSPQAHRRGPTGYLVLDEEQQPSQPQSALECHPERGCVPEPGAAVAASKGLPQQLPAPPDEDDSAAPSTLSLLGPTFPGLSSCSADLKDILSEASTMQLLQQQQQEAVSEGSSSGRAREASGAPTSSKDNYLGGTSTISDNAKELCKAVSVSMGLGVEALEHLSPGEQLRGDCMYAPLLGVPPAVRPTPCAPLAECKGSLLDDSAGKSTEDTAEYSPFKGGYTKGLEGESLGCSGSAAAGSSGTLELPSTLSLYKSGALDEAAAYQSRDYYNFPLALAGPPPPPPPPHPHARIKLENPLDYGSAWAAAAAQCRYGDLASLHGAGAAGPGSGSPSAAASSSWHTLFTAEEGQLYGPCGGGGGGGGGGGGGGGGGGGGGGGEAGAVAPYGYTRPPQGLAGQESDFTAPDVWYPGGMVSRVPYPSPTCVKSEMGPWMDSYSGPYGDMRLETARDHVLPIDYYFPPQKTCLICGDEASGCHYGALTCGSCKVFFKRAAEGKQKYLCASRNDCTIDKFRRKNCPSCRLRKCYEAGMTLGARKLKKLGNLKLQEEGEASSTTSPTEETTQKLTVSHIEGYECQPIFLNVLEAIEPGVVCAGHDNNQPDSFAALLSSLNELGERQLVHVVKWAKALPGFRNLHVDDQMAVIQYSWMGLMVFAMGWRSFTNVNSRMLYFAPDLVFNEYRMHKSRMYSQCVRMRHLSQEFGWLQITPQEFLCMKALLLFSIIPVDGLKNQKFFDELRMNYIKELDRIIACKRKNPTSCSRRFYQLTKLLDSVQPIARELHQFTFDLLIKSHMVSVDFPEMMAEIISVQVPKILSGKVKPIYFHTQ
# Method in brief: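 HEK293T cells stably expressing AR and SRC-1 fused to Venus YFP fragments, imaged 8 h after dosing. Complementation fluorescence scored as nuclear/cytoplasmic ratio at 488 nm in at least 400 cells per image; gain fitted versus DMSO.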
# [6] = molecular target: Estrogen receptor (Homo sapiens) (UniProt P03372); assay: NVS_NR_hER: NovaScreen (NVS) Nuclear Receptor Binding Assay for human Estrogen Receptor (ER) (AID 2283348)
# Method in brief: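 Radioligand competitive displacement binding to estrogen receptor from MCF7 extract, cell-free; 18 h after dosing, scintillation read-out. Primary screen in duplicate at 25 uM; actives followed up in concentration series; loss of signal vs DMSO.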
# [7] = molecular target: Androgen Receptor/SRC-1 Co-activator, AR (gene 367) (UniProt P10275); assay: OT_AR_ARSRC1_0960: Odyssey Thera (OT) 16-hour HEK293T Protein-Complementation Assay for Androgen Receptor/SRC-1 Co-activator (AID 2283353);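 note: actives raise the signal above DMSO so potency reflects increased AR and SRC-1 complex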
# Method in brief: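 Interaction of AR with SRC-1 was followed by YFP fragment complementation in HEK293T cells after 16 h of dosing. Gain of nuclear-over-cytoplasmic 488 nm fluorescence against DMSO controls defined activity.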
# [8] = molecular target: Bile acid receptor (Homo sapiens) (UniProt Q96RI1); assay: NVS_NR_hFXR_Agonist: NovaScreen (NVS) Nuclear Receptor Binding Assay for human Farnesoid X Receptor Agonism (FXR) (AID 2283347)
# Sequence of Bile acid receptor (Homo sapiens) (Q96RI1 whole entry, looked up): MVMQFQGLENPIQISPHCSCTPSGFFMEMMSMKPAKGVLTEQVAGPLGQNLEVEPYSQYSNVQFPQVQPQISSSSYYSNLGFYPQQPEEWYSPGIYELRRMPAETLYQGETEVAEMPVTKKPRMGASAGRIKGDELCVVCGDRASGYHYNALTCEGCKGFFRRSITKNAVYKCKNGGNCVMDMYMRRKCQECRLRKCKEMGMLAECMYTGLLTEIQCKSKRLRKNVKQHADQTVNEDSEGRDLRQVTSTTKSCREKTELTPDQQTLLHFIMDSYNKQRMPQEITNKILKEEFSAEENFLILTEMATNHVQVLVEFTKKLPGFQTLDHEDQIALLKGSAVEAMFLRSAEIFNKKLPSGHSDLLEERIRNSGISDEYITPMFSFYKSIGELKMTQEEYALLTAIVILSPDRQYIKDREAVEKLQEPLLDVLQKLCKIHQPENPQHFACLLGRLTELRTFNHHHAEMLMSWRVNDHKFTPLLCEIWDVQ
# Method: NVS_NR_hFXR_Agonist is a biochemical, single-readout assay that uses extracted gene-proteins in a cell-free assay. Measurements were taken 1 hour after chemical dosing in a 384-well plate.NVS_NR_hFXR_Agonist is one of one assay component(s) measured or calculated from the NVS_NR_hFXR_Agonist assay. It is designed to make measurements of fluorescent resonance energy transfer, a form of binding reporter, as detected with fluorescent resonance energy transfer signals by Time-Resolved Fluorescence Resonance Energy Transfer (TR-FRET) technology.Data from the assay component NVS_NR_hFXR_Agonist was analyzed into 1 assay endpoint. This assay endpoint, NVS_NR_hFXR_Agonist, was analyzed in the positive analysis fitting direction relative to DMSO as the negative control and baseline of activity. Using a type of binding reporter, gain-of-signal activity can be used to understand changes in the binding as they relate to the gene NR1H4. Furthermore, this assay endpoint can be referred to as a primary readout, because the performed assay has only produced 1 assay endpoint. To generalize the intended target to other relatable targets, this assay endpoint is annotated to the nuclear receptor intended target family, where the subfamily is non-steroidal. […]
smiles,measurement,setting,value
O=C/C=C/c1ccccc1,outcome,[1],inactive
same,outcome,[2],inactive
CCOP(=S)(OCC)Oc1nc(Cl)c(Cl)cc1Cl,outcome,[3],inactive
same,AC50,[1],70.6 µM (active)
same,AC50,[2],71.3 µM (active)
same,AC50,[4],50 µM (active)
same,AC50,[5],78.9 µM (active)
CCCCOCCOC(C)=O,outcome,[1],inactive
same,outcome,[2],inactive
CC(C)C1CCC(Cc2ccc(Cl)cc2)C1(O)Cn1cncn1 (centres undefined),outcome,[6],inactive
same,outcome,[1],inactive
same,outcome,[2],inactive
CC(C)(OO)c1ccccc1,outcome,[6],inactive
same,outcome,[1],inactive
same,outcome,[2],inactive
O=C(CCl)CCl,outcome,[6],inactive
CC(=O)[O][Hg][c]1ccccc1,outcome,[6],inactive
same,outcome,[1],inactive
same,outcome,[2],inactive
same,AC50,[7],1.86 µM (active)
same,AC50,[5],3.4 µM (active)
Cl/C=C/Cl,outcome,[1],inactive
same,outcome,[2],inactive
O=C1C2(Cl)C3(Cl)C4(Cl)C(Cl)(Cl)C5(Cl)C3(Cl)C1(Cl)C5(Cl)C24Cl (centres undefined),outcome,[8],inactive
same,AC50,[7],19.2 µM (active) and 46.6 µM (active) and 26 µM (active)
same,AC50,[5],28.5 µM (active) and 76.6 µM (active) and 31.5 µM (active)
CC1(C)CCC(Cc2ccc(Cl)cc2)C1(O)Cn1cncn1 (centres undefined),outcome,[6],inactive
same,outcome,[1],inactive
same,outcome,[2],inactive
O=C(Nc1ccc2[nH]ccc2c1)c1cc2cc(F)ccc2n1Cc1cccc(F)c1,outcome,[6],inactive
same,outcome,[1],inactive
same,outcome,[2],inactive
O=C1CCCN1,outcome,[6],inactive
same,outcome,[1],inactive
same,outcome,[2],inactive
CCC(C)(C)c1ccc(O)c(C(C)(C)CC)c1,outcome,[8],inactive
same,outcome,[6],inactive
same,outcome,[1],inactive
same,outcome,[2],inactive
BrCCBr,outcome,[6],inactive
same,outcome,[1],inactive
same,outcome,[2],inactive
CCCCCCCCSC(=O)Oc1cc(Cl)nnc1-c1ccccc1,outcome,[1],inactive
same,outcome,[2],inactive
Cl/C=C\C[N+]12CN3CN(CN(C3)C1)C2,outcome,[1],inactive
same,outcome,[2],inactive
same,AC50,[7],76.6 µM (active)
same,AC50,[5],91.5 µM (active)
ClC(Cl)=C(Cl)C(Cl)=C(Cl)Cl,outcome,[1],inactive
same,outcome,[2],inactive
COc1ccc(C=O)cc1,outcome,[1],inactive
same,outcome,[2],inactive
CC1(C)Cc2cccc(O)c2O1,outcome,[1],inactive
same,outcome,[2],inactive
same,outcome,[4],inactive
Cc1ccc(N)cc1Cl,outcome,[1],inactive
same,outcome,[2],inactive
same,outcome,[4],inactive
OCc1ccco1,outcome,[1],inactive
same,outcome,[2],inactive
same,outcome,[4],inactive
C=C(C)C#N,outcome,[1],inactive
same,outcome,[2],inactive
same,outcome,[4],inactive
C=CC#N,outcome,[1],inactive
same,outcome,[2],inactive
same,outcome,[4],inactive
ClC1(Cl)C2(Cl)C3(Cl)C4(Cl)C(Cl)(Cl)C5(Cl)C3(Cl)C1(Cl)C5(Cl)C24Cl (centres undefined),outcome,[1],inactive
same,outcome,[2],inactive
same,outcome,[7],inactive
same,outcome,[5],inactive
O=[N+]([O-])c1ccc(O)c([N+](=O)[O-])c1,outcome,[1],inactive
same,outcome,[2],inactive
same,outcome,[4],inactive
same,outcome,[7],inactive
same,outcome,[5],inactive
O=c1[nH]c(=O)[nH]c(=O)[nH]1,outcome,[7],inactive
same,outcome,[5],inactive
CNC,outcome,[1],inactive
same,outcome,[2],inactive
CC(=O)C=C(C)C,AC50,[1],26.6 µM (active)
same,outcome,[2],inactive
[O-][Cl+2]([O-])O,outcome,[1],inactive
same,outcome,[2],inactive
same,outcome,[4],inactive
Cc1ccccc1C(=O)Nc1cccc(OC(C)C)c1,outcome,[1],inactive
same,outcome,[2],inactive
same,outcome,[4],inactive
same,outcome,[7],inactive
same,outcome,[5],inactive
Cn1sc(Cl)cc1=O,outcome,[1],inactive
same,outcome,[2],inactive
same,outcome,[4],inactive
C=CCc1ccc(OC)cc1,outcome,[5],inactive
CC(C)c1cccc(C(C)C)c1O,outcome,[1],inactive
same,outcome,[2],inactive
same,outcome,[4],inactive
same,outcome,[7],inactive
same,outcome,[5],inactive
COP(=O)(OC)OC,outcome,[1],inactive
same,outcome,[2],inactive
same,outcome,[7],inactive
CC12CC1(C)C(=O)N(c1cc(Cl)cc(Cl)c1)C2=O (centres undefined),outcome,[7],inactive
same,outcome,[5],inactive
CNC(=O)O/N=C/C(C)(C)S(C)=O (centres undefined),outcome,[1],inactive
same,outcome,[2],inactive
same,outcome,[4],inactive
CC(C#N)CCC#N (centres undefined),outcome,[1],inactive
same,outcome,[2],inactive
same,outcome,[4],inactive
CCC(=O)C(CC(C)N(C)C)(c1ccccc1)c1ccccc1 (centres undefined),outcome,[1],inactive
same,outcome,[2],inactive
same,outcome,[4],inactive
same,outcome,[7],inactive
CCN1CCC2(CC1)COc1cc3c(cc12)N(C(=O)c1ccc(-c2ccc(-c4nnc(C)o4)cc2C)cc1)CC3,outcome,[1],inactive
same,AC50,[7],7.04 µM (active)
same,AC50,[5],11.7 µM (active)
c1cc[c]([Hg][c]2ccccc2)cc1,outcome,[1],inactive
same,outcome,[2],inactive
same,AC50,[7],41.9 µM (active)
same,AC50,[5],32.2 µM (active)
CC(=O)c1cc(C(C)(C)C)cc2c1CCC2(C)C,outcome,[1],inactive
same,outcome,[2],inactive
Cc1ccc2ccccc2c1C,outcome,[1],inactive
same,outcome,[2],inactive
same,outcome,[4],inactive
same,outcome,[7],inactive
same,outcome,[5],inactive
N#CN=C(N)N,outcome,[1],inactive
same,outcome,[2],inactive
same,outcome,[4],inactive
COc1cc(OC)nc(NC(=O)NS(=O)(=O)c2ncccc2C(=O)N(C)C)n1,outcome,[1],inactive
same,outcome,[2],inactive
same,outcome,[4],inactive

# Source: PubChem BioAssay (EPA / NIEHS)
